Where a name gives a salt, the structure may show the parent alone. Unmarked numbers belong to inactive results.
test system: HeLa; assay: MALAT1 nuclear FISH intensity, robust Z-score vs DMSO; higher = more nuclear MALAT1 lncRNA, active = -3 or less; details: 10 µM; 6 h
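Further: High-content confocal imaging of branched-DNA amplified FISH in 384-well plates, Hoechst-defined nuclei, score is well value minus plate DMSO median over DMSO robust SD, four wells per compound.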

In order of falling “MALAT1 nuclear FISH intensity” value:
1. CO[C@H]1C[C@@H]2CC[C@@H](C)[C@@](O)(O2)C(=O)C(=O)N2CCCC[C@H]2C(=O)O[C@H]([C@H](C)C[C@@H]2CC[C@@H](OCCO)[C@H](OC)C2)CC(=O)[C@H](C)/C=C(\C)[C@@H](O)[C@@H](OC)C(=O)[C@H](C)C[C@H](C)/C=C/C=C/C=C/1C [Everolimus]  2.49
2. O=C(O)CCC/C=C\CC1C(O)CC(O)C1/C=C/C(O)COc1cccc(Cl)c1 (stereo not given) [Cloprostenol]  1.88
3. Cc1cnc(C(=O)NCCc2ccc(S(=O)(=O)NC(=O)NC3CCCCC3)cc2)cn1 [Glipizide]  1.26
4. O=C(O)/C(S)=C/c1ccc(I)cc1  1.13
5. Nc1ncn([C@@H]2O[C@H](CO)[C@@H](O)[C@H]2O)c(=O)n1 [Azacytidine]  1.11
6. CNCCC=C1c2ccccc2CCc2ccccc21  1.01
7. CCN(CC)CCNC(=O)c1cc(Cl)c(N)cc1OC  0.662
8. CCC1(c2ccccc2)C(=O)NCNC1=O [Primidone]  0.625
9. C[S+]([O-])c1ccc(-c2nc(-c3ccc(F)cc3)c(-c3ccncc3)[nH]2)cc1 (stereo not given)  0.568
10. C[C@@H]1NC(=O)[C@@H](N)CNC(=O)[C@H](C2CCNC(=N)N2)NC(=O)/C(=C/NC(N)=O)NC(=O)[C@H](CNC(=O)CC(N)CCCN)NC1=O.N=C1NCC[C@H]([C@@H]2NC(=O)/C(=C/NC(N)=O)NC(=O)[C@H](CNC(=O)C[C@@H](N)CCCN)NC(=O)[C@H](CO)NC(=O)[C@@H](N)CNC2=O)N1 [Capreomycin Disulfate]  0.502
11. CC/C(=C(\c1ccccc1)c1ccc(OCCN(C)C)cc1)c1ccccc1 [Tamoxifen Citrate]  0.495
12. CCNC(=O)CCC/C=C\C[C@@H]1[C@@H](/C=C/[C@@H](O)CCc2ccccc2)[C@H](O)C[C@@H]1O [Bimatoprost]  0.451
13. CCCCC[C@H](O)/C=C/C=C\CCCCCCCC(=O)O  0.385
14. CCCCCCCCCCCCCCCCOCC(COP(=O)([O-])OCC[N+](C)(C)C)OC (stereo not given) [1-Hexadecyl-2-methylglycero-3 PC]  0.382
15. Clc1ccc(C(c2ccccc2Cl)C(Cl)Cl)cc1 (stereo not given) [Mitotane]  0.373
16. CCCCCCCCCCCCCC(=O)N[C@H](C)[C@@H](O)c1ccccc1 [D-erythro-MAPP]  0.232
17. CC1(COc2ccc(CC3SC(=O)NC3=O)cc2)CCCCC1 (stereo not given) [Ciglitazone]  0.154
18. CCN(CC)C(=O)/C(C#N)=C/c1cc(O)c(O)c([N+](=O)[O-])c1 [Entacapone]  0.0508
19. CCCCCC(O)CCCC(=O)O (stereo not given) [5-Hydroxydecanoate]  0.02
20. C#C[C@]1(O)CC[C@H]2[C@@H]3CCc4cc(OC)ccc4[C@H]3CC[C@@]21C [Mestranol]  0.00444
21. CCCC(=O)O[C@]1(C(=O)COC(C)=O)CC[C@H]2[C@@H]3C[C@H](F)C4=CC(=O)C=C[C@]4(C)[C@@]3(F)[C@@H](O)C[C@@]21C [Difluprednate]  -0.0991
22. CCN(CC)C(=O)C1(c2ccccc2)CC1CN (stereo not given)  -0.146
23. CCCCCC1OC1C/C=C\C/C=C\C/C=C\CCCC(=O)O (stereo not given) [14,15-Epoxyeicosa-5Z,8Z,11Z-trienoic acid]  -0.17
24. COc1cc(C=C(C#N)C(N)=O)cc(CSc2nc3ccccc3s2)c1O [Tyrphostin AG-825]  -0.244
25. CCCCCOc1ccc(-c2cc(-c3ccc(C(=O)N[C@H]4C[C@@H](O)[C@@H](O)NC(=O)[C@@H]5[C@@H](O)[C@@H](C)CN5C(=O)[C@H]([C@H](O)CC(N)=O)NC(=O)[C@H]([C@H](O)[C@@H](O)c5ccc(O)c(OS(=O)(=O)O)c5)NC(=O)[C@@H]5C[C@@H](O)CN5C(=O)[C@H]([C@@H](C)O)NC4=O)cc3)no2)cc1 [Micafungin]  -0.311
26. O=C1CN(/N=C/c2ccc(-c3ccc([N+](=O)[O-])cc3)o2)C(=O)N1 [Dantrolene sodium salt]  -0.32
27. CCOc1cc(CC(=O)N[C@@H](CC(C)C)c2ccccc2N2CCCCC2)ccc1C(=O)O [Repaglinide]  -0.349
28. CCCCCCCCCCCCCCCC(=O)N[C@H](CN1CCOCC1)[C@H](O)c1ccccc1 (racemic)  -0.367
29. COc1cc2nc(N(C)CCCNC(=O)C3CCCO3)nc(N)c2cc1OC (stereo not given) [Alfuzosin]  -0.416
30. O=c1[nH]cnc2c1ncn2[C@H]1CC[C@@H](CO)O1 [Didanosine]  -0.434
31. COc1cc(C(C)=O)ccc1OCCCN1CCC(c2noc3cc(F)ccc23)CC1 [Iloperidone]  -0.486
32. CC(C)/N=c1\cc2n(-c3ccc(Cl)cc3)c3ccccc3nc-2cc1Nc1ccc(Cl)cc1 [Clofazimine]  -0.504
33. CCc1cccc2c3c([nH]c12)C(CC)(CC(=O)O)OCC3 (stereo not given) [Etodolac]  -0.647
34. NCCC(O)(P(=O)(O)O)P(=O)(O)O [Pamidronate Disodium  Pentahydrate (Pamidronic Acid)]  -0.734
35. O=NN(CCCl)C(=O)NCCCl [Carmustine]  -0.821
36. C=CC[N+]1([C@H]2C[C@H]3[C@@H]4CC[C@H]5C[C@H](O)[C@@H](N6CCOCC6)C[C@]5(C)[C@H]4CC[C@]3(C)[C@H]2OC(C)=O)CCCC1 [Rocuronium Bromide]  -0.874
37. COc1ccccc1OCC(O)CN1CCN(CC(=O)Nc2c(C)cccc2C)CC1 (stereo not given)  -0.961
38. COc1ccc(Cl)cc1C(=O)NCCc1ccc(S(=O)(=O)NC(=O)NC2CCCCC2)cc1 [Glibenclamide]  -1.55
39. NS(=O)(=O)c1cc2c(cc1Cl)NCNS2(=O)=O [Hydrochlorothiazide]  -1.71

`COC1=C(OC)C(=O)c2ccccc2C1=O` [2,3-Dimethoxy-1,4-naphthoquinone] was tested, and the “MALAT1 nuclear FISH intensity” value was -3.84 (active).

— the supplement of paper PMC9844399
